Records with an inconclusive call do not appear. Unless noted, the call rests on the fitted dose curve; in most records, active means well fitted curve in either direction with a large enough effect (not every such curve was filed as active); inconclusive means small, poorly fitted or top-dose-only effect, or another doubt; inactive means flat fitted curve, though single readings scatter.
Legend:
[1] = AP1 Signaling Pathway (AID 357); details: ME-180 AP-1-bla reporter, EGF-induced, beta-lactamase ratio, 5 h; at 17.2 µM (top of the series) unless noted;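 further: ME-180 reporter cells stimulated with EGF at its EC50 level; on the % scale 0 is the no-effect control and ±100 the full control effect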
Method in brief: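 First, ME-180 AP-1-bla cells were cultured overnight at 37 °C in low-serum Opti-MEM. Next, titrated compounds with EC50 EGF were incubated 5 hours. Finally, CCF4 was added for 2.5 hours and the 460/530 nm ratio recorded.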

[2] = Stat Signaling Pathway (AID 446); details: ME-180 (cervical carcinoma) SIE beta-lactamase reporter, IL-6 stimulated, 5 h; at 17.2 µM (top of the series) unless noted;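 further: ME-180 cervical cancer cells given 40 pM IL-6 alongside compound; SIE-controlled beta-lactamase reporter measured as 460/530 nm FRET emission ratio; on the % scale 0 is the no-effect control and ±100 the full control effect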
Method in brief: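 Compound effects on IL-6-induced STAT reporter activity were measured in ME-180 cells. After overnight culture, cells were co-treated with 40 pM IL-6 for 5 hrs before beta-lactamase substrate loading at room temperature.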

[3] = target: Glucocorticoid receptor (Homo sapiens) (UniProt P04150); assay: GR-GFP Redistribution (AID 450;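 active means compounds whose dose series gives a full or clear partial fitted curve of increased nuclear translocation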; further: potency means the concentration at half of the fitted maximal effect)
Sequence of Glucocorticoid receptor (Homo sapiens) (P04150 whole entry, looked up): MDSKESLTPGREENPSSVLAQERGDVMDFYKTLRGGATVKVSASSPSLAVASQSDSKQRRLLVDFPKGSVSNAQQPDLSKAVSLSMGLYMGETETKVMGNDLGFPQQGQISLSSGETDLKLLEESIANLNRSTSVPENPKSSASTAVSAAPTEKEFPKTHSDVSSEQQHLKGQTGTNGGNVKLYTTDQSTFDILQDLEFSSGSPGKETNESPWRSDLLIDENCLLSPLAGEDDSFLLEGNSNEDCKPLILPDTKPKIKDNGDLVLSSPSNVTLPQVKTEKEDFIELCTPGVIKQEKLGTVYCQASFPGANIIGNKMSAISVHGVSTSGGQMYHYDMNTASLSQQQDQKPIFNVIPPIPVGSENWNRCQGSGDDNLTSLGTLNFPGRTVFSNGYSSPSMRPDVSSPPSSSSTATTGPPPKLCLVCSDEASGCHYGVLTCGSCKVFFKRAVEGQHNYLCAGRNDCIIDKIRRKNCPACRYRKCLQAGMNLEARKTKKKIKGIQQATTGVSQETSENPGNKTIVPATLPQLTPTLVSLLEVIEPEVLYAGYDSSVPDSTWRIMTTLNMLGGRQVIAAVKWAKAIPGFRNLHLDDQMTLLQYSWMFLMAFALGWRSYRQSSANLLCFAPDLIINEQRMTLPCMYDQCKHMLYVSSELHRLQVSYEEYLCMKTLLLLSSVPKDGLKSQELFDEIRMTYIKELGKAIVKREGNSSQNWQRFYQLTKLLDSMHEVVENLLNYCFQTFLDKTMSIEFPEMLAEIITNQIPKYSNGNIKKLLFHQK

Cc1c(C)c2cc(Cl)c(O)c(CN3CCCC(C)C3)c2oc1=O (centres undefined)
inactive: activity change, negative = inhibition [1] 14.1% | activity, negative = inhibition [2] -3.87% | Potency [3] > 20.6 µM

COC(=O)CC1=C(C(=O)OC)C(c2ccc3c(c2Cl)OCO3)C(C#N)=C(N)O1 (centres undefined)
inactive: activity change, negative = inhibition [1] 29.4% | activity, negative = inhibition [2] 14.3% | Potency [3] > 20.6 µM

COCc1[nH]nc2c1C(c1ccc(OC)cc1)C(C#N)=C(N)O2 (centres undefined)
inactive: activity change, negative = inhibition [1] 2.89% | activity, negative = inhibition [2] -11.4% | Potency [3] > 20.6 µM

CCOc1ccc(C2=Nn3c(nnc3-c3ccccn3)SC2)cc1
inactive: activity change, negative = inhibition [1] -11.7% | activity, negative = inhibition [2] 3.43% | Potency [3] > 20.6 µM

CC1CCc2cc(F)cc3c(O)c(C(=O)Nc4cnccn4)c(=O)n1c23 (centres undefined)
inactive: activity change, negative = inhibition [1] -8.92% | activity, negative = inhibition [2] 11.1% | Potency [3] > 20.6 µM

NC(Cc1ccc(Oc2ccc(O)cc2)cc1)C(=O)O (centres undefined)
inactive: activity change, negative = inhibition [1] -2.36% | activity, negative = inhibition [2] -1.48% | Potency [3] > 20.6 µM

COc1ccc2c(c1OC)C(=O)N1c3ccccc3C(=O)N(c3ccccc3)C21 (centres undefined)
inactive: activity change, negative = inhibition [1] -9.35% | activity, negative = inhibition [2] 0.163% | Potency [3] > 20.6 µM

C=CCn1c(=S)[nH]c2nc3c(cc2c1=O)CCCC3
inactive: activity change, negative = inhibition [1] -14.7% | activity, negative = inhibition [2] -11.2% | Potency [3] > 20.6 µM

CC1N(O)C(c2ccc(Cl)cc2Cl)N(O)C1(C)C (centres undefined)
inactive: activity change, negative = inhibition [1] -0.0716% | activity, negative = inhibition [2] 2.16% | Potency [3] > 20.6 µM

COc1ccc(OC)c(NS(=O)(=O)c2ccc(N3CCCC3=O)cc2)c1
inactive: activity change, negative = inhibition [1] 18.1% | activity, negative = inhibition [2] 11.3% | Potency [3] > 20.6 µM

COc1ccc(-c2nc3c(Br)c(N)c(Br)cc3o2)cc1
inactive: activity change, negative = inhibition [1] 4.22% | activity, negative = inhibition [2] 8.24% | Potency [3] > 20.6 µM

CC1(C)Nc2ccc(O)cc2-c2c1ssc2=S
inactive: activity change, negative = inhibition [1] -3.5% | activity, negative = inhibition [2] -16.8% | Potency [3] > 20.6 µM

COc1cccc(C(=O)OCCN(C)C(C)(C)C)c1
inactive: activity change, negative = inhibition [1] 2.79% | activity, negative = inhibition [2] 3.74% | Potency [3] > 20.6 µM

Cc1ccc2[nH]c3c(c2c1)CN(C(=O)CN1CCCc2ccccc21)CC3
inactive: activity change, negative = inhibition [1] -22.5% | activity, negative = inhibition [2] -11.3% | Potency [3] > 20.6 µM

O=C(CCN1C(=O)c2ccccc2C1=O)OCN1C(=O)c2ccccc2C1=O
inactive: activity change, negative = inhibition [1] 5.65% | activity, negative = inhibition [2] -0.962% | Potency [3] > 20.6 µM

COc1ccc(N2CCN(c3oc(COc4ccc(Cl)cc4)nc3C#N)CC2)cc1
inactive: activity change, negative = inhibition [1] -27.6% | activity, negative = inhibition [2] 11.6% | Potency [3] > 20.6 µM

CCCSc1nnc2n(-c3ccccc3OC)c(=O)c3c4c(sc3n12)CCC4
inactive: activity change, negative = inhibition [1] 3.26% | activity, negative = inhibition [2] 15% | Potency [3] > 20.6 µM

N#Cc1nc(COc2ccccc2Cl)oc1NCc1ccc(F)cc1
inactive: activity change, negative = inhibition [1] -5.24% | activity, negative = inhibition [2] -20.3% | Potency [3] > 20.6 µM

Cc1cccc(C)c1OCC(O)CNS(=O)(=O)c1ccccc1C(=O)N1CCCCC1 (centres undefined)
inactive: activity change, negative = inhibition [1] -10.2% | activity, negative = inhibition [2] -0.145% | Potency [3] > 20.6 µM

Cc1nn2cnc3sc4c(c3c2nc1=O)CCCC4
inactive: activity change, negative = inhibition [1] 10.1% | activity, negative = inhibition [2] -8.12% | Potency [3] > 20.6 µM

Cc1ccc(CNc2oc(COc3ccccc3Cl)nc2C#N)cc1
inactive: activity change, negative = inhibition [1] 39.1% | activity, negative = inhibition [2] -8.99% | Potency [3] > 20.6 µM

COC(=O)c1c(NC(=O)c2nn(C)cc2Cl)sc2c1CCCC2
inactive: activity change, negative = inhibition [1] -24.3% | activity, negative = inhibition [2] -10.7% | Potency [3] > 20.6 µM

Cn1c(=O)c2c(nc(SCCN3CCCCC3)n2Cc2ccc(Cl)cc2)n(C)c1=O
inactive: activity change, negative = inhibition [1] 11.2% | activity, negative = inhibition [2] -9.94% | Potency [3] > 20.6 µM

COc1cccc(-c2nc(N3CCC(C)CC3)c3ccccc3n2)c1O
inactive: activity change, negative = inhibition [1] 16.6% | activity, negative = inhibition [2] 5.63% | Potency [3] > 20.6 µM

CCOC(=O)c1[nH]c2ccc(F)cc2c1NC(=O)CCN1CCSCC1
inactive: activity change, negative = inhibition [1] 0.77% | activity, negative = inhibition [2] 0.475% | Potency [3] > 20.6 µM

C=CCn1c(=O)c(C(=O)NCCN(CC)CC)c(O)c2ccccc21
inactive: activity change, negative = inhibition [1] 14.7% | activity, negative = inhibition [2] 8.32% | Potency [3] > 20.6 µM

c1ccc2c(NCC3CCCO3)nc(-c3ccncc3)nc2c1 (centres undefined)
inactive: activity change, negative = inhibition [1] -9.19% | activity, negative = inhibition [2] 4.85% | Potency [3] > 20.6 µM

C=CCOC(=O)C(C#N)c1nc2ccccc2nc1N1CCN(c2ccccc2OCC)CC1 (centres undefined)
inactive: activity change, negative = inhibition [1] 9.88% | activity, negative = inhibition [2] 2.33% | Potency [3] > 20.6 µM

CCOC(=O)/C=c1\s/c(=C(\C#N)C(=O)OCC)n(-c2ccccc2)c1=O
inactive: activity change, negative = inhibition [1] 2.08% | activity, negative = inhibition [2] -22.2% | Potency [3] > 20.6 µM

COC(=O)CN(c1nc(C)c(Br)c(OC)n1)S(=O)(=O)c1ccc(C)cc1
inactive: activity change, negative = inhibition [1] -6.01% | activity, negative = inhibition [2] 7.73% | Potency [3] > 20.6 µM

COc1cccc(CNc2ncc(Br)cc2Br)c1O
inactive: activity change, negative = inhibition [1] -6.72% | activity, negative = inhibition [2] -21.8% | Potency [3] > 20.6 µM

C=CCn1c(SCC(=O)OC)nc2sc3c(c2c1=O)CCN(C)C3
inactive: activity change, negative = inhibition [1] -12.5% | activity, negative = inhibition [2] 2.28% | Potency [3] > 20.6 µM

CCC12CN3CC(CC)(CN(C1)C3c1c(O)ccc3ccccc13)C2=O (centres undefined)
inactive: activity change, negative = inhibition [1] 2.68% | activity, negative = inhibition [2] -7.82% | Potency [3] > 20.6 µM

N#CC1=C2SCC(O)(c3ccccc3)N2C(=O)CC1c1ccccc1 (centres undefined)
inactive: activity change, negative = inhibition [1] -17.2% | activity, negative = inhibition [2] -21.7% | Potency [3] > 20.6 µM

Cc1ccc(-n2c(=O)c3c4c(sc3n3c(C)nnc23)COC(C(C)C)C4)cc1 (centres undefined)
inactive: activity change, negative = inhibition [1] -7.34% | activity, negative = inhibition [2] -0.5% | Potency [3] > 20.6 µM

CC(C)Cc1nc(N2CCN(C(=O)Cc3ccccc3)CC2)c(C#N)c2c1COC(C)(C)C2
inactive: activity change, negative = inhibition [1] -5.38% | activity, negative = inhibition [2] -23.7% | Potency [3] > 20.6 µM

Cc1cc(N2C(=O)C(=O)/C(=C(/O)c3ccccc3)C2c2cccc(Br)c2)no1 (centres undefined)
inactive: activity change, negative = inhibition [1] -11.1% | activity, negative = inhibition [2] -23.1% | Potency [3] > 20.6 µM

CCCCCn1c2nc3ccccc3nc2c2c(=O)n(CC(C)C)cnc21
inactive: activity change, negative = inhibition [1] 2.71% | activity, negative = inhibition [2] -12.9% | Potency [3] > 20.6 µM

N#Cc1c(NCCCO)nc(-c2ccccc2)c2c1CCCC2
inactive: activity change, negative = inhibition [1] -2.16% | activity, negative = inhibition [2] -5.59% | Potency [3] > 20.6 µM

CCC(C)Nc1nc(-c2cccc(OC)c2O)nc2ccccc12 (centres undefined)
inactive: activity change, negative = inhibition [1] -28.3% | activity, negative = inhibition [2] -18.2% | Potency [3] > 20.6 µM

CCC1CCCCN1c1nc(-c2ccncc2)nc2ccccc12 (centres undefined)
inactive: activity change, negative = inhibition [1] -20.7% | activity, negative = inhibition [2] -2.48% | Potency [3] > 20.6 µM

c1ccc(-c2nn3c(C4CCCCC4)nnc3s2)cc1
inactive: activity change, negative = inhibition [1] -19.5% | activity, negative = inhibition [2] 18.2% | Potency [3] > 20.6 µM

O=C(Nc1nc(NC(=O)c2ccco2)n(-c2ccccc2)n1)c1ccccc1
inactive: activity change, negative = inhibition [1] -13.5% | activity, negative = inhibition [2] -22.6% | Potency [3] > 20.6 µM

O=c1[nH]cnc2cc(-c3ccccc3)sc12
inactive: activity change, negative = inhibition [1] -9.08% | activity, negative = inhibition [2] 9.54% | Potency [3] > 20.6 µM

Cc1cc(=O)oc2c(CN3CCC(C)CC3)c(O)c(Cl)cc12
inactive: activity change, negative = inhibition [1] 22.4% | activity, negative = inhibition [2] 7.86% | Potency [3] > 20.6 µM

CCCCc1c(C)c2ccc(OCC(C)=O)cc2oc1=O
inactive: activity change, negative = inhibition [1] -16.2% | activity, negative = inhibition [2] -0.63% | Potency [3] > 20.6 µM

COCCCNC(=O)c1c(N)n(/N=C/c2ccccn2)c2nc3ccccc3nc12
inactive: activity change, negative = inhibition [1] -25.1% | activity, negative = inhibition [2] -10.3% | Potency [3] > 20.6 µM

Cc1cc(OCCN2CCOCC2)nc2ccccc12
inactive: activity change, negative = inhibition [1] -9.97% | activity, negative = inhibition [2] 1.79% | Potency [3] > 20.6 µM

CCN1CC2=C(OC(N)=C(C#N)C2c2ccccc2)/C(=C\c2ccccc2)C1 (centres undefined)
inactive: activity change, negative = inhibition [1] -16.4% | activity, negative = inhibition [2] -29.2% | Potency [3] > 20.6 µM

Cc1ccc(OCC(=O)N2CCC(N3CCCCCC3)CC2)cc1
inactive: activity change, negative = inhibition [1] 3.92% | activity, negative = inhibition [2] 17.9% | Potency [3] > 20.6 µM

Clc1ccc(-c2nnc3sc(Cc4cccs4)nn23)c(Cl)c1
inactive: activity change, negative = inhibition [1] -25% | activity, negative = inhibition [2] 12.6% | Potency [3] > 20.6 µM

N#Cc1c(SCC(N)=O)nsc1SCc1ccc(Cl)cc1
inactive: activity change, negative = inhibition [1] -15.5% | activity, negative = inhibition [2] -18% | Potency [3] > 20.6 µM

CC1(C)Cc2c(c(N3CCCCC3)[nH]c(=S)c2C#N)CS1
inactive: activity change, negative = inhibition [1] 3.57% | activity, negative = inhibition [2] -3.22% | Potency [3] > 20.6 µM

Cc1ccc(NC(=O)CSC2=C(C#N)C(c3ccco3)C3=C(CCCC3=O)N2)cc1 (centres undefined)
inactive: activity change, negative = inhibition [1] -26.3% | activity, negative = inhibition [2] 30.5% | Potency [3] > 20.6 µM

N#C/C(C(=O)NCc1ccco1)=C1/SC(Cc2ccc(Cl)cc2)C(=O)N1c1ccccc1 (centres undefined)
inactive: activity change, negative = inhibition [1] -16.2% | activity, negative = inhibition [2] -13.4% | Potency [3] > 20.6 µM

N#Cc1nc(COc2ccc(Br)cc2)oc1N1CCN(Cc2ccccc2)CC1
inactive: activity change, negative = inhibition [1] -15.5% | activity, negative = inhibition [2] 8.74% | Potency [3] > 20.6 µM

CN(C)CCCN1C(=O)C(=O)/C(=C(/O)c2ccccc2)C1c1ccccn1 (centres undefined)
inactive: activity change, negative = inhibition [1] 7% | activity, negative = inhibition [2] 4.69% | Potency [3] > 20.6 µM

COc1ccc(/C(O)=C2\C(=O)C(=O)N(c3cc(C)on3)C2c2ccccc2OC)cc1C (centres undefined)
inactive: activity change, negative = inhibition [1] -17.1% | activity, negative = inhibition [2] -23.5% | Potency [3] > 20.6 µM
